{"source": "ChEMBL document CHEMBL3988442", "about": "“University of Dundee, Small-Polar-MMV Screening Library” (2021)", "note": "The campaign covered roughly 48,000 compounds. About 13,000 (27%) showed an effect of 50% or more. The list shows a part of the results.", "data": [{"test_system": "Wolbachia pipientis", "test": "Anti-Wolbachia Cell-Based Screen", "type": "functional", "parameters": "scale not given: in the data most compounds retested in dose-response had high values", "settings": "5 µM", "units": {"Percent Effect": "%"}, "values": [{"compound": "CNS(=O)(=O)c1cccc(CNC(=O)NCC2CCOC2)c1", "note": "(stereo unspecified)", "Percent Effect": -2.881}, {"compound": "COc1cc(CNCC2CNc3ccnn3C2)ccn1", "note": "(stereo unspecified)", "Percent Effect": 104.7}, {"compound": "Cc1ccc(NC(=O)Cn2ccc3c(=O)n(C)ccc32)cc1F", "Percent Effect": 136.8}, {"compound": "O=C(O)C(F)(F)F.O=C1CC[C@]2(CC[C@@H](NCc3ccc4c(c3)OCO4)CC2)N1", "Percent Effect": -34.14}, {"compound": "COCCN1CCC(CNC(=O)C2(c3cc(C)cc(C)c3)CC2)CC1", "Percent Effect": 106.5}, {"compound": "CCOC(=O)CNC(=O)c1cccnc1Sc1cc(OC)ccc1OC", "Percent Effect": 162.1}, {"compound": "Cc1cc(CN(C)C(=O)c2cccc(N3CCCC3=O)c2)no1", "Percent Effect": 3.879}, {"compound": "CC(NC(=O)N(C)Cc1ccc2c(c1)OCO2)c1nncn1C", "note": "(stereo unspecified)", "Percent Effect": 16.38}, {"compound": "COC(=O)CCCNC(=O)Nc1ccccc1OC", "Percent Effect": -0.6444}, {"compound": "COc1cc(C(=O)Nc2nc(C)no2)ccc1C", "Percent Effect": -1.332}, {"compound": "CCCN(Cc1cnn(C)c1)S(=O)(=O)c1ccc(F)c(C#N)c1", "Percent Effect": 88.2}, {"compound": "CS(=O)(=O)Cc1ccc(NC(=O)Cc2cccnc2)cc1F", "Percent Effect": 17.36}, {"compound": "O=C(O)C(F)(F)F.O=C(c1ccsc1)N1CCO[C@@H]2CN(Cc3ccccn3)CC[C@@H]2C1", "Percent Effect": 3.038}, {"compound": "CNC(=O)C1CCCCN1C(=O)c1csc(-c2ccc(C)cc2)n1", "note": "(stereo unspecified)", "Percent Effect": -3.515}, {"compound": "CS(=O)(=O)c1nccn1Cc1ccncc1", "Percent Effect": -5.065}, {"compound": "Cc1ccc(C)c(-n2ccc3nc(N4CCCC4)ncc3c2=O)c1", "Percent Effect": -2.601}, {"compound": "COCCNC(=O)Nc1ccc(-n2cncn2)c(F)c1", "Percent Effect": -15.63}, {"compound": "CCc1ncc(CNC2CC(=O)N(CCc3cccc(Cl)c3)C2)cn1", "note": "(stereo unspecified)", "Percent Effect": -5.676}, {"compound": "CN1CC2(CNCCN(C(=O)Nc3ccccc3)C2)CC1=O.O=C(O)C(F)(F)F", "note": "(stereo unspecified)", "Percent Effect": -22.36}, {"compound": "COC[C@]12COC[C@H]1CN(C(=O)c1ccc(F)cc1C)C2", "Percent Effect": -9.416}, {"compound": "CCc1nc(CN(C)C2CCN(Cc3cnc(C)cn3)C2)no1", "note": "(stereo unspecified)", "Percent Effect": 5.773}, {"compound": "CNS(=O)(=O)c1ccc(CNC(=O)NCc2cc[nH]n2)cc1", "Percent Effect": -14.1}, {"compound": "Cc1nnc(SCCC(=O)N(C)Cc2c(F)cccc2Cl)[nH]1", "Percent Effect": 13.01}, {"compound": "COCCN1CCC2(CCN(CC3CC3)CC2)C1=O.O=C(O)C(F)(F)F", "Percent Effect": -9.065}, {"compound": "Cc1ccc(-n2nc(C)c3c(C)cc(OCC(=O)NC(C)C)nc32)cc1", "Percent Effect": 109.8}, {"compound": "NC(=O)c1noc(Cn2ncc3ccccc3c2=O)n1", "Percent Effect": -15.29}]}]}
